Laboratory results from PubChem BioAssay (NCATS).
Inconclusive results are not listed. The source made the active and inactive calls. Unless noted, the call rests on the fitted dose curve; in most records, active means well fitted curve in the direction sought with a large enough effect; inconclusive means small, poorly fitted or top-dose-only effect, or another doubt; inactive means no such curve, though single readings can be large; an effect the other way counts as inactive or inconclusive.

Key:
C33A = experiment: Primary qHTS to identify gynecologic anti-cancer compounds using libraries of approved drugs and bioactive compounds (AID 1345084); details: Gynecologic cancer cell panel viability, ATPlite luminescence, 48 h; series mostly up to 57.5 µM; further: nearly all actives have a fitted effect of over 55% in size; further: potency means the concentration at half of the fitted maximal effect
How it was run: (§1)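 Cytotoxicity screen measuring ATP content by luciferase luminescence. Each compound is applied at five concentrations for 48 h at 37 C with 5% CO2.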

HeLa = experiment: as above; details: Gynecologic cancer cell panel viability, ATPlite luminescence, 48 h; series mostly up to 57.5 µM
How it was run: as §1

JEG-3 = experiment: as above; details: Gynecologic cancer cell panel viability, ATPlite luminescence, 48 h; series mostly up to 57.5 µM
How it was run: as §1

Tov-21-G = experiment: as above; details: Gynecologic cancer cell panel viability, ATPlite luminescence, 48 h; series mostly up to 57.5 µM
How it was run: as §1

astro = experiment: Drug repurposing screens with cells derived from glioblastoma tumor samples (AID 1345199); details: viability, ATP luminescence, 48 h; series mostly up to 45.9 µM; further: nearly all actives have a fitted effect of over 40% in size; further: potency means the concentration at half of the fitted maximal effect; on activity, negative = cell killing: on the % scale 0 is the no-effect control and ±100 the full control effect
How it was run: (§2)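 Primary testing used CD133+ neurospheres from four GBM patients, seven concentrations, 48 h exposure and ATP-based viability; confirmation added three slower-growing patient lines.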

Es-2 = experiment: Primary qHTS to identify gynecologic anti-cancer compounds using libraries of approved drugs and bioactive compounds (AID 1345084); details: Gynecologic cancer cell panel viability, ATPlite luminescence, 48 h; series mostly up to 57.5 µM; further: nearly all actives have a fitted effect of over 55% in size; further: potency means the concentration at half of the fitted maximal effect
How it was run: as §1

Hek293T = experiment: as above; details: Gynecologic cancer cell panel viability, ATPlite luminescence, 48 h, control line for the selectivity index; series mostly up to 57.5 µM
How it was run: as §1

SKOV3 = experiment: as above; details: Gynecologic cancer cell panel viability, ATPlite luminescence, 48 h; series mostly up to 57.5 µM
How it was run: as §1

CASKI = experiment: as above; details: Gynecologic cancer cell panel viability, ATPlite luminescence, 48 h; series mostly up to 57.5 µM
How it was run: as §1

OV90 = experiment: as above; details: Gynecologic cancer cell panel viability, ATPlite luminescence, 48 h; series mostly up to 57.5 µM
How it was run: as §1

PA-1 = experiment: as above; details: Gynecologic cancer cell panel viability, ATPlite luminescence, 48 h; series mostly up to 57.5 µM
How it was run: as §1

Tov112D = experiment: as above; details: Gynecologic cancer cell panel viability, ATPlite luminescence, 48 h; series mostly up to 57.5 µM
How it was run: as §1

[1] = Drug repurposing screens with cells derived from glioblastoma tumor samples (AID 1345199); details: GBM patient neurospheres viability, ATP luminescence, 48 h; further: nearly all actives have a fitted effect of over 40% in size; further: potency means the concentration at half of the fitted maximal effect; on activity, negative = cell killing: on the % scale 0 is the no-effect control and ±100 the full control effect
How it was run: as §2

[2] = qHTS assay to identify inhibitors of the type 1 interferon - major histocompatibility complex class I in skeletal muscle: Counter screen cell viability and HiBit confirmation (AID 1347412); details: iHSKM muscle cells + IFN-b, HiBiT or CellTiter-Glo, 24 h; Potency: HiBiT; Viability, at 45.9 µM (top of the series); further: on the % scale 0 is the no-effect control and ±100 the full control effect; nearly all actives have a fitted effect of over 60% in size
How it was run: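 Duplicate plates, pinned identically: one read for HiBiT-tagged endogenous HLA-B luminescence, the other for ATP-content viability via CellTiter Glo. Cells were genome-engineered human myoblasts given 4 ng/ml IFN-b; compounds 12-pt, 1:3 from 46 uM final; 24 hr exposure.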

[3] = qHTS assay for small molecule activators of the human pregnane X receptor (PXR) signaling pathway (AID 720659; call rule not given here; further: 0% is about no effect)
[4] = at 45.9 µM (top of the series), tumour line B
[5] = at 45.9 µM (top of the series), tumour line D
[6] = at 46 µM (top of the series), tumour line A
[7] = at 46.1 µM (top of the series), tumour line C

O=C1NC2CCCCN2C12CCN(CCCN1c3ccccc3CCc3ccc(Cl)cc31)CC2 (stereo unspecified)
inactive: Potency (C33A) | Potency (HeLa) | Potency (JEG-3) | Potency (Tov-21-G)
active: Potency (astro) 20 µM

CC(=O)N(CC(=O)N(C)C)c1ccccc1
inactive: Potency (C33A) | Potency (Es-2) | Potency (HeLa) | Potency (Hek293T) | Potency (SKOV3) | Potency (Tov-21-G)

COc1ccc2cc(C=O)ccc2c1
inactive: Potency (C33A) | Potency (CASKI) | Potency (Es-2) | Potency (HeLa) | Potency (Hek293T) | Potency (JEG-3) | Potency (OV90) | Potency (PA-1) | Potency (SKOV3) | Potency (Tov-21-G) | Potency (Tov112D)

Cc1onc(-c2c(Cl)cccc2Cl)c1C(=O)Cl
inactive: Potency (C33A) | Potency (CASKI) | Potency (Es-2) | Potency (HeLa) | Potency (Hek293T) | Potency (JEG-3) | Potency (OV90) | Potency (PA-1) | Potency (SKOV3) | Potency (Tov-21-G) | Potency (Tov112D)

CCOCCn1c(C2CCN(CCc3ccc(C(C)(C)C(=O)O)cc3)CC2)nc2ccccc21
inactive: Potency (C33A) | Potency (CASKI) | Potency (Es-2) | Potency (HeLa) | Potency (Hek293T) | Potency (JEG-3) | Potency (OV90) | Potency (PA-1) | Potency (SKOV3) | Potency (Tov-21-G) | Potency (Tov112D)

Cc1cc2nc3ccc(=[N+](C)C)cc-3sc2cc1N
active: Potency (C33A) 3.98 µM | Potency (CASKI) 12.6 µM | Potency (Es-2) 14.1 µM | Potency (Hek293T) 14.1 µM | Potency (OV90) 22.4 µM | Potency (PA-1) 3.55 µM | Potency (SKOV3) 35.5 µM | Potency (Tov-21-G) 28.2 µM | Potency (Tov112D) 12.6 µM

COC(=O)C1=CO[C@@H](O)[C@@H]2C(CO)=CC[C@H]12
inactive: Potency (C33A) | Potency (CASKI) | Potency (Es-2) | Potency (HeLa) | Potency (Hek293T) | Potency (JEG-3) | Potency (OV90) | Potency (PA-1) | Potency (SKOV3) | Potency (Tov-21-G) | Potency (Tov112D)

COc1ccc(OC(=O)N(CC(=O)O)Cc2ccc(OCCc3nc(-c4ccccc4)oc3C)cc2)cc1
inactive: Potency (C33A) | Potency (CASKI) | Potency (Es-2) | Potency (HeLa) | Potency (Hek293T) | Potency (JEG-3) | Potency (OV90) | Potency (PA-1) | Potency (SKOV3) | Potency (Tov-21-G) | Potency (Tov112D)

Cc1nc([N+](=O)[O-])cn1-c1ccc([N+](=O)[O-])cc1
inactive: Potency (C33A) | Potency (CASKI) | Potency (Es-2) | Potency (HeLa) | Potency (Hek293T) | Potency (JEG-3) | Potency (OV90) | Potency (PA-1) | Potency (Tov-21-G) | Potency (Tov112D) | activity, negative = cell killing [1, 4] -9.26% | activity, negative = cell killing [1, 5] -5.48% | activity, negative = cell killing [1, 6] -16.5% | activity, negative = cell killing [1, 7] 4.99% | Potency (astro)

CC(C)C(=O)Nc1cccc(C2CN3CCSC3=N2)c1 (stereo unspecified)
inactive: Potency (C33A) | Potency (CASKI) | Potency (Es-2) | Potency (HeLa) | Potency (Hek293T) | Potency (JEG-3) | Potency (OV90) | Potency (PA-1) | Potency (SKOV3) | Potency (Tov-21-G) | Potency (Tov112D)

COCCOCC(OC)OC
inactive: Potency (C33A) | Potency (CASKI) | Potency (Es-2) | Potency (HeLa) | Potency (Hek293T) | Potency (JEG-3) | Potency (OV90) | Potency (PA-1) | Potency (SKOV3) | Potency (Tov-21-G) | Potency (Tov112D)

O=C1NCCN1CCN1CCC(c2cn(-c3ccc(F)cc3)c3ccc(Cl)cc23)CC1
active: Potency (C33A) 20 µM | Potency (CASKI) 35.5 µM | Potency (Hek293T) 31.6 µM | Potency (SKOV3) 28.2 µM | Potency (astro) 17.8 µM

CC(=O)Nc1ccn(C2COC(COC(=O)c3ccccc3)O2)c(=O)n1 (stereo unspecified)
inactive: Potency (C33A) | Potency (CASKI) | Potency (HeLa) | Potency (Hek293T) | Potency (JEG-3) | Potency (PA-1) | Potency (SKOV3) | Potency (Tov-21-G) | activity, negative = cell killing [1, 4] -21.5% | activity, negative = cell killing [1, 7] -14.9%

Nc1ncnc2nc[nH]c12
inactive: Potency (C33A) | Potency (CASKI) | Potency (Es-2) | Potency (HeLa) | Potency (Hek293T) | Potency (JEG-3) | Potency (OV90) | Potency (PA-1) | Potency (Tov-21-G) | Potency (Tov112D) | activity, negative = cell killing [1, 4] 11.8% | activity, negative = cell killing [1, 5] 4.13% | activity, negative = cell killing [1, 6] -8.57% | activity, negative = cell killing [1, 7] 8.85% | Potency (astro)

Nc1cccc2c(N)cccc12
inactive: activity, negative = cell killing ([1]; at 99.2 µM (top of the series), tumour line C) -15.4%

Nc1c2ccccc2nc2ccccc12
active: Potency ([1]; tumour line B) 12.6 µM | Potency ([1]; tumour line D) 10 µM

O=C(Nc1ccc(S(=O)(=O)N2CCOCC2)cc1)c1cc(Cl)ccc1NS(=O)(=O)c1ccc(Cl)s1
active: Potency ([1]; tumour line C) 25.9 µM | Potency ([1]; tumour line D) 15.8 µM

O=C1Nc2ccccc2C1(c1ccc(O)cc1)c1ccc(O)cc1
inactive: Potency [2]

CCN(CC)CCOc1ccc(/C(=C(\Cl)c2ccccc2)c2ccccc2)cc1
inactive: Potency [2]

O=C(Nc1ccc(Cl)cc1)Nc1ccc(Cl)c(Cl)c1
inactive: outcome [3]

OCc1c[nH]c2ccccc12
inactive: outcome [3]
